Growth data for 40 compounds are collected here from PubChem BioAssay (NCI).

Several values for one entry are separate records, joined by “and”; a condition that tells them apart may be missing. Equal entries are not always repeated. About 83,000 compounds went through this panel and 20% of them were active in at least one assay; those are over-represented in the sample as a whole.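 The endpoint reported here, percent growth, reads 100 for growth as untreated, 0 for no net growth and -100 for all cells dead.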 A number with no mark means an inactive call. Activity calls are given as the source filed them. How the source made its calls: active means growth percent below 10; inactive means the rest.

One assay deals with SN12C renal. Description: NCI-60 one-dose screen, 48 h (100 = growth as untreated, 0 = no growth, -100 = all killed). The conditions noted are these: 10 µM unless noted.
In the case of `COc1ccc(-c2cc(-c3ccc(N4CCOCC4)cc3)n3c(n2)nc2ccccc23)cc1OC`, the growth is 78.6%.

With `CCOC(=O)c1c(NC(=O)c2cccc(C(F)(F)F)c2)sc2c1CCC(=O)C2`, the growth was 42.9%.

As to `CN1CCN(c2ccc(Nc3nc(NCCCNS(=O)(=O)c4ccc(Cl)cc4)c4sccc4n3)cc2)CC1`, the growth was 36.7%.

Regarding `CCOC(=O)C(=O)Nc1ccc2c(ccn2C(=O)c2cccc(F)c2)c1`, the growth is 101%.

`CCOc1cccc(/C(N)=N/C(N)=N/c2nc3ccccc3s2)c1`: the growth is 53.1%.

Take `CN1CCN(c2ccc(Nc3nc(NCCCNS(=O)(=O)c4ccc(C(F)(F)F)cc4)c4sccc4n3)cc2)CC1`: the growth is -60.2% (active).

`Cc1ccc2c(n1)C(=O)C(Cl)=C(Nc1cccc(C(F)(F)F)c1)C2=O`: the growth is 85.8%.

The subject of a further assay is UO-31 renal. Described as above. The conditions noted are these: 10 µM unless noted.
Consider `Cc1cc(Br)ccc1-n1cc(C#N)c(N)c1C(=O)c1ccc(Br)cc1`, for which the growth was 80.1%.

Turning to `CCCCCCN1C=C/C(=C\C(=O)n2ccc3ccccc32)c2ccccc21`, the growth was 52%.

Turning to `Cc1ccc(CSC2=C(Cl)CN(c3ccc(Cl)cc3)C2=O)cc1`, the growth is 78.6%.

Regarding `Clc1ccc(CSc2nnc(-c3ccc(Cl)cc3)n2-c2ccccc2)cc1`, the growth was 68.2%.

Take `NS(=O)(=O)c1ccc(CCn2c(-c3ccc(C(=O)O)cc3)nc(-c3ccccc3)c2-c2ccccc2)cc1`: the growth was 90.8%.

For `CC(=C(c1ccc(OCCCN(C)C)cc1)c1ccc(OCCCN(C)C)cc1)c1ccc(Cl)cc1`, the growth is 88.5%.

Consider `CC[C@]12CC(C(=O)OC)=C3Nc4ccccc4[C@@]34CCN(C14)[C@@H]1c3cc4c(cc3O[C@@H]1[C@H]2O)NC1=C(C(=O)OC)C[C@@]2(CC)C3N(CC[C@@]143)C[C@H]1O[C@H]12` (some centres not stated), for which the growth was 7.33% (active).

For the compound `Cc1ccc(-c2csc(N/N=C/c3cccs3)n2)cc1`, the growth is 75.1%.

Take `CN1CCC[C@]2(C)[C@H]3CC[C@@H]4[C@@H]5[C@H]6OC[C@@]5(CCC6(C)C)CC[C@@]4(C)[C@]3(C)CC[C@H]2C1(C)C`: the growth was 91.5%.

Consider `O=S(=O)(Oc1ccc(-c2cn3ccoc3n2)cc1)c1cccc(C(F)(F)F)c1`, for which the growth is 93.1%.

Consider `CC(Nc1c(C#N)cnc2ccc(-c3cncc(-c4n[nH]c(=O)o4)c3)cc12)c1ccccc1` (configuration not stated), for which the growth is 1.27% (active).

On to `C#CCN(C)CCCOc1ccc(NC(=O)CCCCCCCCC(=O)NO)cc1Cl`, for which the growth is 51.7%.

With `CCCc1cc2cc(-n3nc(CC)c4c3CC(C)(C)CC4=O)cc(NC3CCC(O)CC3)c2c(=O)[nH]1` (configuration not stated), the growth was 14.1%.

With `O=C(CN1CCN(c2cc(=O)[nH]c3ccc(F)cc23)CC1)N(c1ccccc1)c1ccccc1`, the growth is 90.3%.

For `CN1CCN(c2ccc(Nc3nc(NCCCNS(=O)(=O)c4cccc(F)c4)c4sccc4n3)cc2)CC1`, the growth is 54.2%.

`COc1ccc(C(=NNS(=O)(=O)c2ccc(C)cc2)c2ccccc2)cc1OC`: the growth was 77.4%.

On to `COc1ccc(/C=N/NC(=O)c2c(N)nn(C)c2Nc2ccccc2)cc1Oc1ccccc1`, for which the growth was 71.7%.

In the case of `C#C[C@]1(O)CC[C@H]2[C@@H]3CC=C4c5sc(NCc6ccccc6)nc5CC[C@]4(C)[C@H]3CC[C@@]21C`, the growth was 13.2%.

As to `Cc1cc(NS(=O)(=O)c2ccc(NC(=O)CSc3nc4ccccc4c(=O)n3-c3ccccc3)cc2)no1`, the growth was 85.9%.

As for `CC(C)NC(=O)c1cc(-c2ccc(NC(=O)Nc3ccc(F)c(C(F)(F)F)c3)cc2)nc2cccnc12`, the growth is 92.3%.

Turning to `CCOC(=O)c1cccnc1Nc1ccc(NC(=O)Nc2ccc(Cl)c(C(F)(F)F)c2)cc1`, the growth was 34.1%.

Consider `O=C(CSc1nc2ccccc2c(=O)n1-c1ccc(S(=O)(=O)Nc2ccc(Cl)nn2)cc1)Nc1ccc(S(=O)(=O)Nc2ccc(Cl)nn2)cc1`, for which the growth was 87.9%.

On to `COc1cc(-c2nc(-c3ccccc3)[nH]c2-c2ccnc(NCCCNS(=O)(=O)c3ccc(C(F)(F)F)cc3)n2)ccc1Cl`, for which the growth was 46.5% and 35.4%.

Regarding `Cc1csc(/N=C(N)/N=C(\N)c2cccc(C#N)c2)n1`, the growth was 76.3%.

For `CC[C@]12C=CCN3CC[C@]4(C(=C(C(=O)OC)C1)Nc1cc5c(cc14)[C@@H]1[C@H](O5)[C@@H](O)[C@@]4(CC)CC(C(=O)OC)=C5Nc6cc(O)ccc6[C@@]56CCN1C46)C32` (some centres not stated), the growth is 4.9% (active).

Regarding `COc1ccc(OC)c(CCn2cncc2-c2c[nH]c3ccc(Cl)cc23)c1`, the growth is 46.6%.

Regarding `Cc1ccc(-c2cc3nc(C(Cl)Cl)nc(-c4ccc(S(=O)(=O)N(C)C)cc4)n3n2)cc1`, the growth was 92.1%.

For the compound `CC1=C(C)C(=O)C(Nc2cccc(C(=O)OC(C)(C)C)c2)=C(Cl)C1=O`, the growth is 86.5%.

Take `COC(=O)c1ccc(NC2=C(Cl)C(=O)C(C)=C(C)C2=O)cc1`: the growth was 65.1%.

As to `Cc1nc(/N=C(N)/N=C(\N)c2cccc(Br)c2)sc1C`, the growth is 52.5%.

Turning to `COC(=O)c1cccc(NC2=C(Cl)C(=O)c3nc(C)ccc3C2=O)c1`, the growth is 48.5%.

As for `CN(C)c1ccc(/C=N/Nc2nc(N/N=C/c3ccc(N(C)C)cc3)nc(N3CCCCC3)n2)cc1`, the growth was 80.3%.

With `OCC(Nc1ncnc2ccc(-c3cnc4cnccn34)cc12)c1ccccc1` (configuration not stated), the growth is 36.6%.

With `COc1ccc(-c2cc(-c3ccc(N4CCOCC4)cc3)n3c(n2)nc2ccccc23)cc1OC`, the growth is 39.2%.

Turning to `CCOC(=O)c1c(NC(=O)c2cccc(C(F)(F)F)c2)sc2c1CCC(=O)C2`, the growth was 7.65% (active).

As to `CN1CCN(c2ccc(Nc3nc(NCCCNS(=O)(=O)c4ccc(Cl)cc4)c4sccc4n3)cc2)CC1`, the growth is -58.9% (active).

Turning to `CCOC(=O)C(=O)Nc1ccc2c(ccn2C(=O)c2cccc(F)c2)c1`, the growth was 88.2%.

`CCOc1cccc(/C(N)=N/C(N)=N/c2nc3ccccc3s2)c1`: the growth was 38.4%.

On to `CN1CCN(c2ccc(Nc3nc(NCCCNS(=O)(=O)c4ccc(C(F)(F)F)cc4)c4sccc4n3)cc2)CC1`, for which the growth was -85% (active).

`Cc1ccc2c(n1)C(=O)C(Cl)=C(Nc1cccc(C(F)(F)F)c1)C2=O`: the growth was -67.7% (active).
